# In PubChem BioAssay AID1508648 (National Center for Advancing Translational Sciences (NCATS), 2021):
# Inconclusive results are not listed. Active and inactive are the calls of the source. Calls come from the whole dose curve; as a rule, active = well fitted cell-killing curve with a large enough effect; inconclusive = small, poorly fitted or top-dose-only effect, or effect the other way; inactive = flat fitted curve, though single readings scatter.
# Assay: Cell viability assay in S16 Pmp22-HiBiT cells - Confirmatory screen
# Conditions: S16 Schwann Pmp22-HiBiT viability, CellTiter-Glo, 24 h; series mostly up to 27.9 µM; activity change, negative = viability loss: at the top concentration
# Text: Assay Provider: Jim Inglese Ph.D. National Center for Advancing Translational Science, National Institutes of Health, Rockville, MD CMT is a heterogeneous group of neurological disorders that affect approximately 1 in 2,500 people. In particular, the most common form of CMT, CMT1A is genetically linked to the duplication of the PMP22 gene which leads to Schwann cell overexpression, thus manifesting itself as a typical case of dose-sensitive diseases. To identify small molecule compounds that can mediate the expression of PMP22 we developed a phenotypic assay screening strategy by utilizing genome editing techniques to construct Schwann cell lines containing novel reporter technology to monitor the transcriptional or translational regulation of PMP22. For high sensitivity we use a bioluminescent reporter system embedded in the 3' UTR of the PMP22 gene (S16(c9) Pmp22-F2sN) to identify compounds that inhibit gene expression. […] We can further discriminate the effect of all transcriptionally active molecules on PMP22 translation or stability with an assay that incorporates a short NLuc peptide (HiBiT) at the C-terminus of expressed PMP22 (S16(f8) PMP22-HiBiT) allowing alpha complementation and luminescence detection of membrane-associated PMP22 protein. These assays were screened against the NCATS Sytravon Library Collection. Miniaturization of these assays to 1536-well plate format for quantitative high throughput screening (qHTS) yielded rich data sets immediately from the qHTS assay (S16(c9) Pmp22-F2sN), when compared with data from a cell viability assay (Cell TiterGlo) to identify compounds that decreased the output signals through cellular toxicity to streamline the selection process of actives for subsequent characterization using the HiBiT assay (S16(f8) PMP22-HiBiT).
# Cell viability assay in S16 Pmp22-HiBiT cells PROTOCOL TABLE (format as described by Inglese J, Shamu CE and Guy RK. 2007) SEQUENCE No. (e.g., 1, 2, 3, etc.); PARAMETER (e.g., Cells, Incubation, Reagent, etc.); VALUE and DESCRIPTION. 1. Cells. Add 500-1,000 cells in 4 uL in growth media (DMEM High Glucose, No Phenol Red media + 10% heat-inactivated FBS + 1% Pen/Strep supplemented media) per well into Greiner 1536-well white/solid bottom high base, TC-treated plates. 2. Compounds. Library compounds and controls added at 23nL per well, transferred by Pin Tool. 3. Incubation. Incubate plates at 37C, 5% CO2, 95% RH for 24 h. 4. Reagent. Add 3uL CellTiter-Glo per well of Greiner 1536-well plates. 5. Incubation. Incubate plates at room temperature for 15 min., protect from light. 6. Detector. Luminescence measured using CCD-based camera (Viewlux). NOTES (numbers refer to Sequence numbers above; values are from representative experiments) 6. Luminescence Read: Clear filter; Exposure = 1 sec, Gain = High, Speed = Slow, Binning = 2X REFERENCES: 1. Inglese J, Shamu CE and Guy RK, Reporting data from high throughput screening of small molecule libraries, Nature Chemical Biology, 2007, 3(8): 438-441. doi.org/10.1038/nchembio0807-438 2. Yasgar A, Shinn P, Jadhav A, Auld DS, Michael S, Zheng W, Austin CP, Inglese J and Simeonov A, Compound Management for Quantitative High-Throughput Screening. J. Assoc. Lab. Auto., 2008, 13: 79-89. doi: 10.1016/j.jala.2007.12.004
SMILES,Potency,"activity change, negative = viability loss"
CCCCCS(=O)(=O)c1oc(-c2cccs2)nc1S(=O)(=O)c1ccc(C)cc1,18.2 µM (active),
CCC(=O)C1=C(c2cccc([N+](=O)[O-])c2)N(C(=O)CC)n2c(nnc2C2CCCCC2)S1,,6.08% (inactive)
CCOc1ccc(C(=O)c2cnc3ccc(Cl)cc3c2S(=O)(=O)c2ccc(C)cc2)cc1,,9.48% (inactive)
Cc1ccccc1S(=O)(=O)Cc1ccc(C(=O)N2CCN(c3cccc(Cl)c3)CC2)o1,,-27.6% (inactive)
Cc1ccc(S(=O)(=O)c2nnn3c2nc(NC2CCCCCC2)c2sccc23)cc1C,,-25.6% (inactive)
Cc1ccc(OCC(=O)Nc2ccc3nc(SCC(=O)N4CCc5ccccc54)sc3c2)cc1,,-19.9% (inactive)
COc1ccc(NC(=O)CCS(=O)(=O)c2nc(-c3cccs3)cc(C(F)(F)F)n2)cc1,,-4.25% (inactive)
CCC(C)NC(=O)C1CCN(C(=O)c2cc3sccc3n2Cc2ccc(Cl)cc2)CC1 (stereo not given),11.5 µM (active),
COc1ccc(Cl)cc1NC(=O)CCCS(=O)(=O)c1nc(-c2ccc(OC)c(OC)c2)cc(C(F)(F)F)n1,6.45 µM (active),
COC(=O)c1c(-c2ccc(Cl)cc2)noc1N1CCN(c2cccc(C(F)(F)F)c2)CC1,10.2 µM (active),
COCCCNC(=O)c1ccc(-n2c(-c3ccccc3)cc3c2CCC(C)C3)cc1 (stereo not given),,5.81% (inactive)
O=C(Cn1c(-c2cccs2)cc2ccccc21)NCCCN1CCN(c2ccc(F)cc2)CC1,,-19.8% (inactive)
CCC(Sc1nc2ccccc2c2nc(-c3ccccc3)nn12)C(=O)Nc1cccc(OC)c1 (stereo not given),,6.68% (inactive)
Cc1cccc(-n2c(=O)c3c(c4cc(C)ccc4n3C)n(CC(=O)NCCC3=CCCCC3)c2=O)c1,,-5.38% (inactive)
Cc1c(Cl)cccc1NC(=O)c1oc2ccc(S(=O)(=O)N3CCC4(CC3)OCCO4)cc2c1C,,-15.4% (inactive)
CCCn1c(=N)c(C(=O)NC(C)c2ccccc2)cc2c(=O)n3ccccc3nc21 (stereo not given),,-1.4% (inactive)
COc1ccc(-c2cc(C(F)(F)F)nc(S(C)(=O)=O)n2)cc1,18.2 µM (active),
CCOCCCNC(=O)c1ccc(-n2c(-c3ccccc3)cc3c2CCC(C)C3)cc1 (stereo not given),,3% (inactive)
COc1ccccc1NC(=O)Cn1c(=O)n(-c2cccc(Cl)c2)c(=O)c2sc3ccccc3c21,12.9 µM (active),
O=C(Cn1c(-c2cccs2)cc2cc(F)ccc21)NCCCN1CCN(c2ccc(F)cc2)CC1,,-28% (inactive)

SMILES,Potency,"activity change, negative = viability loss"
CCOC(=O)c1c(NC(=O)c2nc(S(C)(=O)=O)ncc2Cl)sc(C(C)=O)c1C,4.57 µM (active),
CCOc1cc(CNc2ccc(O)cc2)cc(Br)c1OCc1ccccc1,,-2.33% (inactive)
CCN(CC)CCNC(=O)c1cc(-c2ccc(Br)s2)nc2ccccc12,10.2 µM (active),
Cc1cc(NC(=O)C2CCCN(S(=O)(=O)c3cccc4nonc34)C2)ccc1Br (stereo not given),,-5.15% (inactive)
COc1ccc(Br)cc1CC1C(=O)Nc2ccccc21 (stereo not given),,-2.78% (inactive)
COc1ccccc1Nc1nn2c(=O)c3ccc(C(=O)Nc4ccc(F)cc4)cc3nc2s1,7.24 µM (active),
COc1ccccc1Nc1c2c(nc3ccc(NC(=O)/C=C/c4cccc(OC)c4OC)cc13)CCCC2,5.13 µM (active),
COc1ccc(NC(=O)c2oc3ccccc3c2NC(=O)Cc2ccc(F)cc2)c(OC)c1,,-17.8% (inactive)
CCS(=O)(=O)c1ncc(Cl)c(C(=O)Nc2c(C(=O)c3ccc(C)cc3)oc3ccccc23)n1,,7.96% (inactive)
CCC(=O)C1=C(c2cccc([N+](=O)[O-])c2)N(C(=O)CC)n2c(nnc2-c2ccccc2)S1,,1.46% (inactive)
COc1ccccc1CNC(=O)CSc1nnc(C)c2c(C)n(-c3ccccc3)nc12,,-13.1% (inactive)
COc1cccc(-n2c(SCC(=O)c3ccc(Cl)cc3)nc3c([nH]c4ccccc43)c2=O)c1,10.2 µM (active),
O=C(CCS(=O)(=O)c1nc(-c2cccs2)cc(C(F)(F)F)n1)Nc1ccc(OC(F)(F)F)cc1,,-29.1% (inactive)
COc1ccc(Br)c2c1-c1nc(NC(=O)c3cccc(C)c3)sc1C2,,-8.97% (inactive)
CCCN1CCN(CCCNC(=O)Cn2c(-c3cccs3)cc3ccccc32)CC1,,-7.46% (inactive)
O=C(Cn1c(-c2cccs2)cc2cc(F)ccc21)NCCCN1CCN(c2ccccc2F)CC1,,-14.6% (inactive)
O=S(=O)(NCC(c1ccco1)S(=O)(=O)c1cccs1)c1ccc(Cl)cc1 (stereo not given),,-23.4% (inactive)
COC(=O)c1ccccc1NC(=O)c1nc(S(=O)(=O)Cc2cccc(C)c2)ncc1Cl,,-12.8% (inactive)
COc1ccc(NC(=O)Cn2c(=O)n(CCC(=O)NCc3ccccc3OC)c(=O)c3ccccc32)cc1Cl,16.2 µM (active),
Cc1cccc(CS(=O)(=O)c2ncc(Cl)c(C(=O)Nc3nc4ccc(F)cc4s3)n2)c1,14.5 µM (active),
